This note sets out measurements from the supplement of paper PMC11417369.

Whole data set: some 25,000 sequences, median “ln(normalized median fluorescence intensity)” near 9.7, cut for the highest 2% near 11. What follows is part of a selection rich in the highest values, with near analogues and random picks from the rest.

The assay has as its system PfAP2-HC AP2 domain (GST-tagged). Kind of assay: gcPBM binding intensity (ln(normalized median fluorescence intensity)); higher = stronger DNA binding. Summed up: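 After 1 h on an Agilent 4 × 180k array of primer-extended double-stranded 36-bp intergenic genomic probes and negative controls, bound GST-tagged P. falciparum DNA-binding domains were detected with Alexa488 anti-GST antibody and scanned at 488 nm. The domains had been expressed in E. coli, and binding took place in 1× PBS with 1% milk, 0.2 mg/ml BSA, 0.5% salmon testes DNA and 0.03% Triton X-100. Binding intensity is the highest Masliner-normalised natural-log median intensity across replicate spots of either probe orientation.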
As to “AATGTTTAATATAACGCATGCCTTAATATAGAATGC [TGCATGCA_site463]”, the “gcPBM binding intensity (ln)” value was 9.59.

In the case of “AATTCAAATATAAATACACACACATAGCTACAAAAT [CACACA_site9386]”, the “gcPBM binding intensity (ln)” value was found to be 10.3. In the case of “TATATATTAAAACACACACACATATATATATATATA [CACACA_site3787]”, the “gcPBM binding intensity (ln)” value is 10.1. Turning to “TTAAGCCGCAATATGGGTACATAGGAAGAAGGGGAA [XGTACX_site8397]”, the “gcPBM binding intensity (ln)” value worked out at 9.56. Consider “ATTCAATAAACGTATTGTACAAAAGAACGATATATT [XGTACX_site2533]”, for which the “gcPBM binding intensity (ln)” value came out at 9.78.

Regarding “CAAAACATTTTATCTACACACATATATAAATAAATA [CACACA_site3220]”, the “gcPBM binding intensity (ln)” value stood at 9.77.

As to “ATGTACTATGATAATGCATGCAATAATACATTTTTA [TGCATGCA_site318]”, the “gcPBM binding intensity (ln)” value is 9.6.

For “AGGATATATAAGTATACACACATATTTATATTTATA [CACACA_site6239]”, the “gcPBM binding intensity (ln)” value stood at 9.75. As for “ATGTTTTATAAAAGGCGTACACATATGCTTAAGTAA [XGTACX_site6232]”, the figure is 9.71; as for “TCTTTTAAACAGTACACACACACATATATATATATA [CACACA_site924]”, 10.7; as for “ATTCTCCATGTTTGATGTACTCATATGACGACGGAG [XGTACX_site4923]”, 9.52.

As for “CACATACACATACACATACACACGCATAGAAACATA [CACACA_site2136]”, the “gcPBM binding intensity (ln)” value was 10.5. On to “GTACCTATTTCATACACACACACACGCAAACAAACA [CACACA_site6590]”, for which the “gcPBM binding intensity (ln)” value came to 11.1.

As to “TAAAAAATAAAATAATGTACATATGAATTATATATT [XGTACX_site8398]”, the “gcPBM binding intensity (ln)” value stood at 9.68. The figure for “AAAATATATTAAGGCACACACATACAGATATATATA [CACACA_site5951]” is 11.1; for “CGCACACGCAGACACACACACACATATAAATAAATA [CACACA_site7101]” it is 10.8; for “CTTACCAAAAAACACACACACACAAAATATATAAAT [CACACA_site1870]” it is 11.2. For the sequence “TACATACAGATATATACACACATATATAATATATAT [CACACA_site4376]”, the “gcPBM binding intensity (ln)” value came to 10. “ATAAATATATTTCACGCACACACACCCCAAATAAAT [CACACA_site9272]”: the “gcPBM binding intensity (ln)” value amounted to 10.4. The figure for “AAAAAAAAAAAAAACACACACACACGCAAATACATA [CACACA_site6474]” is 11.4; for “ATAATGAAAAGGAACATACACACCCCATATAAATAT [CACACA_site3442]” it is 10.3; for “AAAAAAAAAAAAATGTGTACATACATATATTTATAT [XGTACX_site3076]” it is 9.74. The figure for “AAAGAAAAAAAAAACACACACACACGCATTCAATAT [CACACA_site6169]” is 10.7; for “GTTTTCATCCAAAAAAGTACATTTATTTTTATACGA [XGTACX_site1039]” it is 9.39; for “TTCAAAAATATATAATGTACACAAATATAAAAGAAT [XGTACX_site1944]” it is 9.81. As for “TAGAATAATCCTTACACACACACACCCACGAATAAA [CACACA_site483]”, the figure is 10.5.

For “TGAACACCCACAAATACACACAAAAAAAATAAATAA [CACACA_site248]”, the “gcPBM binding intensity (ln)” value came to 10.6. As for “CATATTCCCCCCCACACACACACACCCATACATACC [CACACA_site2303]”, the figure is 10.6; as for “ATAGTATACAGACACACACACACACCCATATATATA [CACACA_site1736]”, 11.7; as for “TATAAATAAATATACACACACACATATAAATATGTA [CACACA_site6504]”, 10.4. The figure for “TAATATATTAATATATGTACATATTTATATATCTAC [XGTACX_site7117]” is 9.81; for “ATATATATTTATATATGTACATATTTTTGTGTATTT [XGTACX_site1183]” it is 9.93; for “TTTTTTCTTTTTATGTGTACTTATTTTATTTAATAA [XGTACX_site1080]” it is 9.76.

With “GATTATTTTATAAGTACACACATTTATCTATAATAA [CACACA_site7256]”, the “gcPBM binding intensity (ln)” value is 9.69. As for “AATGGAAAAATAGGCACACACACATAAATACAGATA [CACACA_site4844]”, the figure is 11.2; as for “CTATTTCATAAACACACACACACAAACAAACATATA [CACACA_site8234]”, 11.5. The figure for “AAAAACCATTCGCACACACACATAATCTATAATATA [CACACA_site6782]” is 11.1; for “TAATTATGCGGACACACACACACACCCAACTAAAAA [CACACA_site5427]” it is 10.9; for “AAAATACATAAACACACACACACACCGATATATATA [CACACA_site9186]” it is 11.6. The figure for “ATTAAATAAAAAAACACACACATATATACATATATA [CACACA_site3445]” is 10.6; for “CTGCGTTTAATATGCGTGCACCTTGGTTTTATATCT [GTGCAC_site9525]” it is 9.83; for “CACCCCCACAGACACACACACACACCCATATATATA [CACACA_site364]” it is 10.6. Consider “ATATATATGAATACATGTACGTATTTGTCTATGTAT [XGTACX_site8306]”, for which the “gcPBM binding intensity (ln)” value came out at 9.81. The figure for “ATATATGGGTAGTATACACACTGTATATTTAGGAAT [CACACA_site7357]” is 9.91. For the sequence CTTTCGGTTGGAGAGGTGCGCTTCTCCTTTATAATA, the “gcPBM binding intensity (ln)” value was determined as 9.61.

On to “TCAACAAATAAACTTTGTACATATATACAAAATATA [XGTACX_site4447]”, for which the “gcPBM binding intensity (ln)” value was found to be 9.53. As for “ACATATATATTTATATGTACATATATTTATATATAT [XGTACX_site7469]”, the figure is 9.64. The figure for “AACGTCTTTTTTTTTTTTTTTCTTTTTTTTTTTATT [CACACA_negctrl_site303]” is 9.86; for “TTGTTATAGAAGCATTCACACACACCCATACATACA [CACACA_site8414]” it is 10.8; for “AGATAAAAAAAGTACACACACACATATATATATATA [CACACA_site3072]” it is 10.4. For “AAAATACACAACATATATATATATATATATATATAT [XGTACX_negctrl_site21]”, the “gcPBM binding intensity (ln)” value came to 9.62. With “CATATATAAAAAAACACACACATATATATATATATA [CACACA_site1195]”, the “gcPBM binding intensity (ln)” value is 10.2.

Consider “AAAAAAGAAAAAAGGACACACATAAATATACACCCG [CACACA_site5590]”, for which the “gcPBM binding intensity (ln)” value was 10.2. As for “AAAAAAATAAGACACACACACAAAAAAATAAAAATA [CACACA_site6357]”, the “gcPBM binding intensity (ln)” value worked out at 10.6.

For “GTTATAGAAGCATTCACACACACACCCACATACACA [CACACA_site1465]”, the “gcPBM binding intensity (ln)” value was 11.2. On to “AAAAAATACATCAAAAGAAACATATATATATATATA [GTGCAC_negctrl_site719]”, for which the “gcPBM binding intensity (ln)” value amounted to 9.59. As for “TATAAATATAGACACACACACACCAAAGCGTAGCGC [CACACA_site6179]”, the figure is 10.3.
